Screening results: PubChem, Broad Institute
C diff HTS: C. difficile growth inhibition | 86,000 tested, 0.25% active | growth activity, negative = inhibition, % at 16 µg/mL (by protocol) | Clostridium difficile clinical isolate growth, OD600, 24 h; stronger effect = lower value | AID 1259249;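 active = mean growth activity at or below -80% and every replicate also at or below -80%; inconclusive = mean at or below -80% but some replicate above -80%; inactive = mean growth activity above -80%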;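 note: 0% = DMSO wells and -100% = levofloxacin 16 µg/mL wells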
Pf Dd2 inh: inhibitors of Plasmodium falciparum Dd2 growth. P. falciparum Dd2 growth, SYBR Green, 72 h; stronger effect = lower value. activity change, % at 10 µM. AID 1159554. 94,000 tested, 2.3% active; in the data active = activity change below about -80%; inconclusive = no clear call, values can overlap the other calls
T cruzi growth-1: blocks T. cruzi growth in NIH3T3 culture; 77,000 tested, 5.9% active; T. cruzi beta-gal in NIH3T3, GalScreen luminescence, 90 h; inhibition, % at 8.34 µM;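 active = mean inhibition above about 93%, with at least 55% of replicates each passing it, limit read from the data, passing the limit was not always enough; inconclusive = only one of those two conditions holds; inactive = neither condition holds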
T cruzi growth-2: Trypanosoma cruzi proliferation inhibition. shares compounds with T cruzi growth-1. T. cruzi beta-gal in NIH3T3, GalScreen luminescence, 90 h. inhibition, % at 8.35 µM. 5,600 tested, 72% active. AID 651739;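 active = mean replicate inhibition above about 95% and at least 55% of replicates individually reaching it, limit read from the data; inconclusive = only one of the two criteria is met; inactive = neither criterion is met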
T cruzi growth-3: Trypanosoma cruzi proliferation inhibition | shares compounds with T cruzi growth-1 | 5,600 tested, 21% active | T. cruzi beta-gal in NIH3T3, GalScreen luminescence, 90 h | inhibition, % at 2.09 µM;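 active = mean inhibition above about 95%, with at least 55% of replicates also reaching it, limit read from the data; inconclusive = meets just one of the two conditions; inactive = meets neither condition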;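 note: plate controls were neutral control median for no effect and positive control median for full effect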
3T3 cytotox: NIH/3T3 (mouse) viability loss. 5,600 tested, 14% active. NIH/3T3 viability, CellTiter-Glo ATP luminescence, 90 h. cytotoxicity (signal decrease), % at 8.35 µM. shares compounds with T cruzi growth-1;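 active = mean signal decrease across replicates above about 35% based on untreated-well scatter, with enough replicates individually passing, limit read from the data; inconclusive = no rule stated though some were filed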;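 note: 0% = median of neutral control wells and 100% = median of positive control wells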
3T3 cytotox 2: NIH/3T3 (mouse) viability loss. inhibition, % at 24.9 µM. NIH/3T3 viability, CellTiter-Glo ATP luminescence, 90 h. 5,600 tested, 56% active. shares compounds with T cruzi growth-1;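 active = mean loss of cell viability signal at or above a set limit, and enough replicates individually reaching it; inconclusive = meets only the mean limit or only the replicate share; inactive = meets neither condition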;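 note: 0% = median of neutral control wells and 100% = median of positive control wells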
Active calls of the source: *; ? = inconclusive; · = no result given; ! = not active in a repeat. Only some compounds are listed: those with a hit (about 6.8% of all), similar ones and a draw of the others.

SMILES	C diff HTS	Pf Dd2 inh	T cruzi growth-1	others
N#Cc1ccc(-c2ccc([C@H]3[C@H](CO)N4CCCCN(C(=O)Nc5ccc(F)cc5)C[C@@H]34)cc2)cc1	33.8	-15.0	50.6
O=S(=O)(c1ccccc1F)N1CC[C@@H]2[C@H]1c1cc(-c3ccccc3)ccc1N[C@@H]2CO	31.8	-51.3	87.3
COCC(=O)Nc1ccc2c(c1)C(=O)N(C)C[C@H](OC)[C@@H](C)CN(Cc1ccccc1OC)[C@H](C)CO2	-0.4	-45.5	-8.5
O=C(C[C@@H]1CC[C@@H]2[C@H](COC[C@@H](O)CN2S(=O)(=O)c2cccc(Cl)c2)O1)Nc1ccccc1	3.4	2.4	25.4
C[C@H](CO)N1C[C@H](C)[C@H](CN(C)C(=O)c2ccccc2)Oc2cc(/C=C/c3ccccc3)ccc2S1(=O)=O	3.2	-77.7	126.6*	T cruzi growth-2=100.7*;T cruzi growth-3=77.7;3T3 cytotox=24.4;3T3 cytotox 2=14.2
CCCNC(=O)N1CC2(CCN(C(C)=O)CC2)c2c(n(C)c3cc(OC)ccc23)[C@H]1CO	-3.4	2.2	·
C[C@H]1CN([C@@H](C)CO)C(=O)c2cccc(NC(=O)Nc3ccc(F)cc3)c2O[C@H]1CN(C)CC1CCCCC1	12.5	-15.5	5.1
C[C@H](O)C#Cc1ccc2c(c1)O[C@@H](CN(C)Cc1ccc(-c3ccccc3)cc1)[C@H](C)CN([C@@H](C)CO)S2(=O)=O	1.1	-45.2	113.1*!	T cruzi growth-2=100.8*;T cruzi growth-3=99.0*;3T3 cytotox=114.4*;3T3 cytotox 2=107.7*
CN1c2ccc(-c3cccc(C#N)c3)cc2[C@H]2[C@H](CCN2C(=O)CC2CC2)[C@H]1CO	-0.4	8.0	78.3
COc1ccccc1CNC(=O)C[C@H]1CC[C@H]2[C@@H](COC[C@@H](O)CN2Cc2ccccc2)O1	1.9	12.3	·
Cc1noc(C)c1NC(=O)N(C)C[C@@H]1Oc2c(NC(=O)c3ccncc3)cccc2C(=O)N([C@H](C)CO)C[C@H]1C	·	21.2	-124.2
C[C@@H]1CCCCO[C@H](CN(C)C(=O)CCC(F)(F)F)[C@H](C)CN([C@H](C)CO)C(=O)c2cc(N(C)C)ccc2O1	-0.7	·	37.8
CCCNC(=O)C[C@H]1C[C@@H]2c3cc(NS(C)(=O)=O)ccc3O[C@@H]2[C@@H](CO)O1	-1.2	17.7	-52.2
O=C(c1ccccc1F)N1CC[C@H]2[C@H](CO)Nc3ccc(-c4ccccc4)cc3[C@H]21	-0.2	-3.2	79.9
CCCN(C)C[C@H]1Oc2cc(C#Cc3ccc(F)cc3)ccc2S(=O)(=O)N([C@H](C)CO)C[C@@H]1C	5.2	-8.0	30.9
C[C@H]1CN([C@@H](C)CO)S(=O)(=O)c2ccc(C3=CCCC3)cc2O[C@@H]1CN(C)C(=O)c1ccccc1	2.1	-20.6	62.6
C[C@@H]1CN([C@H](C)CO)C(=O)c2c(c3ccccc3n2C)-c2ccccc2CO[C@H]1CN(C)C(=O)c1ccc(F)cc1	·	-30.5	43.3
C[C@@H]1CN([C@@H](C)CO)C(=O)c2cc(C#Cc3ccccn3)cnc2O[C@H]1CN(C)Cc1ccncc1	-4.3	22.3	?	T cruzi growth-2=108.0*;T cruzi growth-3=56.1;3T3 cytotox=16.9;3T3 cytotox 2=17.3
Cc1cccc(-c2ccc([C@H]3[C@@H](CO)N4CCCCN(Cc5cccnc5)C[C@H]34)cc2)c1	-4.6	-54.8	99.4*	T cruzi growth-2=96.6*;T cruzi growth-3=70.0;3T3 cytotox=45.2*;3T3 cytotox 2=105.2*
C[C@H](CO)N1C[C@H](C)[C@H](CN(C)C(=O)C2CCCCC2)OCCCC[C@H](C)Oc2ccc(NC(=O)Nc3ccc(F)cc3)cc2C1=O	-2.7	14.7	83.4
C[C@@H]1CN([C@@H](C)CO)C(=O)c2cc(-c3cccc(F)c3)cnc2O[C@H]1CN(C)C(=O)c1ccccn1	-1.4	28.6	·
CN1c2ccc(-c3ccc(F)cc3)cc2[C@H]2[C@H](CCN2C(=O)Cc2cccnc2)[C@H]1CO	-4.1	19.6	?	T cruzi growth-2=92.3;T cruzi growth-3=54.7;3T3 cytotox=-15.9;3T3 cytotox 2=9.8
CS(=O)(=O)Nc1ccc2c(c1)[C@H]1C[C@H](CC(=O)NCC3CC3)O[C@H](CO)[C@H]1O2	·	11.5	22.7
CNC[C@H]1Oc2c(NC(=O)Nc3ccc(F)cc3)cccc2C(=O)N([C@@H](C)CO)C[C@@H]1C	6.9	-4.4	·
